The values below come from PubChem BioAssay (NCI).

Some test systems named below: MOLT-4 leukemia; SR leukemia; RPMI-8226 leukemia; OVCAR-5 ovarian; OVCAR-4 ovarian; SK-OV-3 ovarian; OVCAR-3 ovarian; HS 578T breast; OVCAR-8 ovarian; IGROV1 ovarian.
Common to all, as to test: NCI-60 one-dose screen, 48 h (100 = growth as untreated, 0 = no growth, -100 = all killed)
Common to all, as to settings: 10 µM

This is part of a sample that, as a whole, favours compounds with a hit. Of some 83,000 tested, about 20% had one in any assay.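 The test compound was applied at a single concentration to cells in 96-well plates for 48 hours, and percent growth was recorded.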 A number with no mark means an inactive call. Calls of active or inactive are those of the source. How the source made its calls: active means growth percent below 10; inactive means the rest.

As for `CC12OOC(c3ccccc31)c1c2ccc2ccccc12` (stereo not drawn), the growth in the experiment with MOLT-4 leukemia was -58.3% (active); in the experiment on SR leukemia it was -18.8% (active); in the experiment on RPMI-8226 leukemia, -33.8% (active); in the experiment with OVCAR-5 ovarian it was 66.1%; in the experiment on OVCAR-4 ovarian, -57.7% (active); in the experiment with SK-OV-3 ovarian, 95.8%. For the same compound, the growth in the experiment on OVCAR-3 ovarian was -92.4% (active); in the experiment with HS 578T breast, 91.6%.
`O=[N+]([O-])c1cc[n+]([O-])c2ccccc12`: the growth with MOLT-4 leukemia is 3.5% (active); in the experiment with RPMI-8226 leukemia it was -7.21% (active); with OVCAR-8 ovarian, -31.1% (active); in the experiment on OVCAR-5 ovarian, -13.7% (active); in the experiment with OVCAR-4 ovarian, -99.6% (active); in the experiment on SK-OV-3 ovarian, -18.4% (active). Also, the results for the growth in the experiment on IGROV1 ovarian, in the experiment on OVCAR-3 ovarian and in the experiment on HS 578T breast were -24.3% (active), 4.56% (active) and 18.7%, respectively.
`CCOP(=O)(OCC)/C(C#N)=C/c1ccc(Br)cc1`: the growth is 92% with MOLT-4 leukemia; 54.9% in the experiment with RPMI-8226 leukemia; 100% in the experiment with OVCAR-8 ovarian; 90.7% with OVCAR-5 ovarian; 98.4% in the experiment with OVCAR-4 ovarian; 97.4% in the experiment with SK-OV-3 ovarian. Moreover, the growth in the experiment with OVCAR-3 ovarian is 112%; with HS 578T breast, 100%.
For `COc1ccc2c(ccc3oc([N+](=O)[O-])cc32)c1`, the growth was -19% (active) in the experiment with MOLT-4 leukemia; -9.5% (active) in the experiment with SR leukemia; 12.1% in the experiment on RPMI-8226 leukemia; 0.0755% (active) in the experiment on OVCAR-8 ovarian; 9.85% (active) in the experiment with OVCAR-5 ovarian; 28.9% in the experiment with OVCAR-4 ovarian. Besides, the growth was -12.6% (active) with SK-OV-3 ovarian, -13.9% (active) in the experiment with OVCAR-3 ovarian and -7.73% (active) in the experiment with HS 578T breast.
As to `C/C1=C\[C@H](C)C[C@H](C)OC(=O)C[C@H](c2ccc(O)cc2)NC(=O)[C@@H](Cc2c(Br)[nH]c3ccccc23)N(C)C(=O)[C@H](C)NC(=O)[C@@H](C)C1`, the growth with MOLT-4 leukemia was 2.89% (active); in the experiment on SR leukemia it was -3.88% (active); in the experiment on RPMI-8226 leukemia it was -56.9% (active); with OVCAR-5 ovarian it was -35.1% (active); in the experiment with OVCAR-4 ovarian, -54.6% (active); in the experiment on SK-OV-3 ovarian it was -20.9% (active). In addition, the growth is -79.1% (active) in the experiment on IGROV1 ovarian, -44.9% (active) with OVCAR-3 ovarian and -40.4% (active) with HS 578T breast.
For the compound `C[C@]12CC[C@H]3[C@@H](CCC4=CC(=O)CC[C@@H]43)[C@@H]1CC[C@@H]2OC(=O)N(CCCl)N=O`, the growth was 12.8% in the experiment on MOLT-4 leukemia; 5.42% (active) in the experiment with RPMI-8226 leukemia; 54.3% in the experiment with OVCAR-8 ovarian; 108% in the experiment on OVCAR-5 ovarian; 84.8% with OVCAR-4 ovarian; 46.7% with SK-OV-3 ovarian. In addition, the figures for the growth in the experiment on IGROV1 ovarian, in the experiment on OVCAR-3 ovarian and in the experiment on HS 578T breast were -2.36% (active), 89.9% and 69.7%, respectively.
With `COC12C(COC(N)=O)C3=C(C(=O)C(C)=C(N)C3=O)N1CC1C2N1C` (stereo not drawn), the growth in the experiment on MOLT-4 leukemia was 7.02% (active); in the experiment with SR leukemia it was 4.38% (active); in the experiment with RPMI-8226 leukemia, 51.7%; in the experiment with OVCAR-5 ovarian, 67.5%; in the experiment on OVCAR-4 ovarian, 70.5%; in the experiment with SK-OV-3 ovarian it was 54.7%. The results for the growth with IGROV1 ovarian, with OVCAR-3 ovarian and in the experiment with HS 578T breast were 24.4%, 79.2% and 67.1%, respectively.
As for `CC1CCC2(OC1)OC1C(O)C3C4CCC5CC(OC6OC(CO)C(OC7OC(CO)C(O)C(OC8OCC(O)C(O)C8O)C7OC7OC(CO)C(O)C(OC8OC(CO)C(O)C(O)C8O)C7O)C(O)C6O)C(O)CC5(C)C4CCC3(C)C1C2C` (stereo not drawn), the growth in the experiment on MOLT-4 leukemia was 28.8%; with SR leukemia, 9.36% (active); with RPMI-8226 leukemia, -47.1% (active); in the experiment on OVCAR-5 ovarian, -62.6% (active); in the experiment on OVCAR-4 ovarian it was -66.7% (active); in the experiment on SK-OV-3 ovarian, -35.8% (active). Moreover, the growth was -47.7% (active) with IGROV1 ovarian and -83.1% (active) in the experiment on OVCAR-3 ovarian.
For `O=[N+]([O-])c1ccc(N(CCO)CCO)c2c1no[n+]2[O-]`, the growth was -24.4% (active) in the experiment with MOLT-4 leukemia; -53.7% (active) in the experiment with RPMI-8226 leukemia; 2.5% (active) with OVCAR-8 ovarian; 18.5% with OVCAR-5 ovarian; -25.8% (active) in the experiment with OVCAR-4 ovarian; -35.8% (active) with SK-OV-3 ovarian. In addition, the growth in the experiment on OVCAR-3 ovarian was -65.9% (active); in the experiment on HS 578T breast it was -30.8% (active).
Regarding `COC(=O)C1C(O)C(C)C(O)C(C)/C=C\C=C(C)C(=O)Nc2c(C)c(OC(C)=O)c3c(c2O)C(=O)C(C)=C2OCOC(=C23)C(C)=CC(C)(O)C(O)C(C)C1O` (stereo not drawn), the growth in the experiment with MOLT-4 leukemia is 51.9%; with SR leukemia, 49.3%; with RPMI-8226 leukemia, 95.3%; in the experiment with OVCAR-5 ovarian it was 77%; in the experiment with OVCAR-4 ovarian, 79.4%; in the experiment on SK-OV-3 ovarian, 108%. For the same compound, the growth with IGROV1 ovarian is 58.7%; in the experiment on OVCAR-3 ovarian, 105%; in the experiment on HS 578T breast, 81.7%.
As to `CC[C@@]1(O)C[C@H](OC2CC(N(C)C)C(O)C(C)O2)c2c(cc3c(c2O)C(=O)c2c(O)ccc(O)c2C3=O)[C@H]1C(=O)OC` (stereo partly drawn), the growth in the experiment on MOLT-4 leukemia is -19.5% (active); in the experiment with SR leukemia, -18.2% (active); with RPMI-8226 leukemia it was -32.6% (active); in the experiment with OVCAR-5 ovarian, -87% (active); with OVCAR-4 ovarian, -44.2% (active); with SK-OV-3 ovarian it was -68.9% (active). Besides, the growth in the experiment on IGROV1 ovarian was -68.3% (active); in the experiment on OVCAR-3 ovarian it was -41.6% (active).
Regarding `S=C=NCCc1ccccc1`, the growth in the experiment with MOLT-4 leukemia was 53.4%; with SR leukemia, 6.81% (active); with RPMI-8226 leukemia, -18.9% (active); in the experiment on OVCAR-5 ovarian it was 33.2%; with OVCAR-4 ovarian, 69.5%; in the experiment with SK-OV-3 ovarian, 122%. In addition, the growth with IGROV1 ovarian was 44.1%; with OVCAR-3 ovarian it was 72%.
Take `CC[C@@H](C)[C@@H]1NC(=O)C(NC(=O)C(CC(C)C)N(C)C(=O)C2CCCN2C(=O)C(C)O)C(C)OC(=O)C(Cc2ccc(OC)cc2)N(C)C(=O)C2CCCN2C(=O)C(CC(C)C)NC(=O)C(C)C(=O)C(C(C)C)OC(=O)C[C@H]1O` (stereo partly drawn): the growth in the experiment on MOLT-4 leukemia is -15.8% (active); in the experiment with SR leukemia, 1.46% (active); with RPMI-8226 leukemia, -27.5% (active); in the experiment with OVCAR-5 ovarian it was -71.8% (active); in the experiment with OVCAR-4 ovarian it was -30.8% (active); in the experiment on SK-OV-3 ovarian it was -38.5% (active). The growth in the experiment with IGROV1 ovarian is -40.4% (active); in the experiment with OVCAR-3 ovarian, -39.6% (active).
Consider `C[C@@H]1C[C@@H]([C@H](O)CC2CC(=O)NC(=O)C2)C(=O)[C@@H](C)C1`, for which the growth was 3.71% (active) in the experiment on MOLT-4 leukemia; 13.8% with SR leukemia; 3.4% (active) in the experiment on OVCAR-8 ovarian; 8.45% (active) with OVCAR-5 ovarian; 12.8% in the experiment on OVCAR-4 ovarian; 10.9% in the experiment with SK-OV-3 ovarian. In addition, the growth in the experiment with IGROV1 ovarian was 11.3%; in the experiment on OVCAR-3 ovarian, 4.14% (active); in the experiment on HS 578T breast, 7.45% (active).
On to `NNc1ccccc1`, for which the growth is 73.1% in the experiment with MOLT-4 leukemia; 53% in the experiment with SR leukemia; 100% in the experiment with OVCAR-8 ovarian; 90.2% with OVCAR-5 ovarian; 102% in the experiment with OVCAR-4 ovarian; 99.6% in the experiment on SK-OV-3 ovarian. Moreover, the growth in the experiment on IGROV1 ovarian was 88.4%; in the experiment with OVCAR-3 ovarian it was 97.7%; in the experiment with HS 578T breast, 109%.
For the compound `C[CH2][Hg][S]c1ccccc1C(=O)O`, the growth was 0.484% (active) in the experiment with MOLT-4 leukemia; -5.7% (active) in the experiment with SR leukemia; -17.6% (active) in the experiment with RPMI-8226 leukemia; -98.1% (active) with OVCAR-8 ovarian; -36.6% (active) with OVCAR-4 ovarian; 21.1% with SK-OV-3 ovarian. The figures for the growth with IGROV1 ovarian, in the experiment with OVCAR-3 ovarian and in the experiment on HS 578T breast were 16.9%, -100% (active) and -1.53% (active), respectively.
As for `Cc1ccc(NC(=O)CBr)cc1`, the growth is 98.4% in the experiment with MOLT-4 leukemia; 89.5% in the experiment with SR leukemia; 102% with RPMI-8226 leukemia; 109% in the experiment with OVCAR-5 ovarian; 102% in the experiment on OVCAR-4 ovarian; 86.1% in the experiment with SK-OV-3 ovarian. Besides, the growth in the experiment with OVCAR-3 ovarian is 112%; with HS 578T breast, 107%.
In the case of `O=[N+]([O-])c1ccc(N2CCOCC2)c2c1no[n+]2[O-]`, the growth is 3.12% (active) in the experiment with MOLT-4 leukemia; -7.12% (active) with RPMI-8226 leukemia; 28.1% in the experiment on OVCAR-8 ovarian; 43.8% in the experiment with OVCAR-5 ovarian; -6.35% (active) in the experiment on OVCAR-4 ovarian; 7.59% (active) in the experiment on SK-OV-3 ovarian. The growth with OVCAR-3 ovarian was -34.3% (active); with HS 578T breast, 1.69% (active).
